High-throughput results as filed in PubChem.
The list is not random: actives were taken first. Their share in the collection is about 3.1%.
14-3-3 Bad inh = disrupts binding of bovine 14-3-3 zeta to phospho-Bad peptide. P63103. TR-FRET 14-3-3zeta/Dy647-pBad peptide displacement, 1 h. inhibition, % at 21.7 µM. 220,000 tested, 0.71% active. AID 781;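 active means inhibition above about 70%, limit read from the data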;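 further: 0% = full 14-3-3 plus peptide FRET controls and 100% = background without 14-3-3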
NCF1 inh = blocks human p47phox regulatory protein of NADPH oxidases; inhibition, % at 24.7 µM; P14598; 220,000 tested, 0.53% active; AID 1274; p47phox/p22phox peptide binding, fluorescence polarization, 2 h;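 active means inhibition above about 30%, limit read from the data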;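 further: 0% = p47phox with labelled peptide and 100% = labelled peptide alone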
Mcl-1 Bim block = human Bim-Mcl-1 interaction inhibition; inhibition, % at 10 µM; 190,000 tested, 0.1% active; Q07820; Bead-based flow cytometry, Bim peptide-Mcl-1 binding; in the data active means inhibition above about 40%;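 further: 0% = no compound tracer wells and 100% = peptide blocker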
Target sequence (Q07820 whole entry, looked up): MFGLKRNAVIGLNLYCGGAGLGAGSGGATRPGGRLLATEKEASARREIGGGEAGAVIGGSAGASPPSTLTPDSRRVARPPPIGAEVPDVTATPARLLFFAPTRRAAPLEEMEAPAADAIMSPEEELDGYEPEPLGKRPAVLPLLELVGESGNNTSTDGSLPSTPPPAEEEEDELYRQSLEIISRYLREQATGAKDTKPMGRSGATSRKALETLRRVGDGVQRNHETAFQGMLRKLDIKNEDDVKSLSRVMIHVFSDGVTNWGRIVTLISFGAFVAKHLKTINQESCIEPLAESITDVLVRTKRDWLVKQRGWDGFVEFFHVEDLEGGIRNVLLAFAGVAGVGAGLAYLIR
Mcl1-Noxa inh = Mcl-1/Noxa interaction inhibition. Q07820. TR-FRET Mcl-1/Noxa peptide binding, 2 h. inhibition, % at 21.7 µM. 220,000 tested, 1.5% active. AID 1022;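 active means compounds that cut the protein-peptide binding signal by more than 50% relative to plate controls in a single-dose test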;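 further: His-tagged Mcl-1 with rhodamine Noxa BH3 peptide and terbium anti-His antibody; 0% = Mcl-1 plus Noxa peptide wells and 100% = peptide-only wells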
Mcl1-Bid inh = Mcl-1/Bid interaction inhibition; Q07820; TR-FRET Mcl-1/Bid-Dy647 peptide binding, 1536-well; inhibition, % at 21.7 µM; 220,000 tested, 0.97% active; AID 1021;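 active means compounds that cut the binding signal by more than half at the single screening dose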;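 further: His-tagged Mcl-1 with europium anti-His antibody binding Bid BH3 peptide; 0% = Mcl-1 plus peptide wells and 100% = peptide-only wells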
Active calls of the source: *; . = no result shown; [ ] = dose if it differs, or a comment.

SMILES	14-3-3 Bad inh	NCF1 inh	Mcl-1 Bim block	Mcl1-Noxa inh	Mcl1-Bid inh
O=C(NC1=NCCS1)C12CC3CC(CC(C3)C1)C2	-8	-2	0	19	-8
CN(C)c1ccc(C(=O)NC2(N3CCC3=O)CCCC2)cc1	-9	8	2	8	-56
O=C(NCc1ccco1)C1CCN(Cc2ccc(F)cc2)CC1	80*	-1	4	33	28
Cn1cc(Br)c(-c2cccc(NC(=O)CCC(=O)O)c2)n1	1	-1	.	14	6
COc1cccc(/C=N/Nc2nn3cnnc3c3ccccc23)c1O	-9	9	16	53*	-73
CCSC1=NC(=O)/C(=C2/C=Cc3ccccc3N2CC)S1	-22	18	-1	-18	-44
Cc1cc(Cl)ccc1OCCCC(=O)NCCN1C(=O)S/C(=C\c2cccnc2)C1=O	-11	-25	-4	25	-55
COc1ccc(CCn2c(-c3cc([N+](=O)[O-])cc([N+](=O)[O-])c3)nc3nc4ccccc4nc32)cc1OC	1	6	-5	17	4
Cc1ccc(C(=O)C2=C(O)C(=O)N(Cc3ccccc3)C2c2cccnc2)o1 (stereo not drawn)	37	55*	-4	8	-11
CCOC(=O)c1cnn(-c2ccccc2)c1-n1cccc1C(=O)C(=O)Nc1ccccc1	12	-14	-3	3	-20
Brc1ccc(CSc2nnc(-c3ccco3)o2)cc1	10	-7	-6	14	5
COc1cc2c(c(OC)c1O)C(=O)CO2	-5	-11	.	15	-49
COCCCN1C(=O)C(=O)/C(=C(/O)c2ccc(OC)cc2)C1c1cccc(OC)c1 (stereo not drawn)	48	-16	3	64*	-17
COc1ccccc1N1CCN(C2CCN(C(=O)COc3cccc(C)c3)CC2)CC1	26	-5	-3	13	-6
COC(=O)C(=O)/C=C(\O)c1ccc(C)cc1	8	-10	-1	57*	-23
COc1cc(-c2nc3ccccn3c2/N=C/c2cc(OC)c(O)cc2Cl)ccc1O	-6	-30	-3	57*	-46
C=CCSC1=N/C(=C\C=C\c2ccco2)C(=O)S1	10	-3	-6	76*	32
CCOC(=O)c1cnc(SC)nc1N	-4	109*	0	3	-10
CCOC(=O)c1cc(-c2ccco2)nc2c1c(C)nn2-c1cccc(Cl)c1	12	-30	0	78*	49
Cc1ccc(C)c(N2CCN(C(=O)Cc3c(C(=O)O)[nH]c4ccc(Cl)cc34)CC2)c1	2	0	.	16	-33
Cc1cccc2cc(-c3ccccc3)c(-c3ccccc3)c[n+]12	-11	49*	-2	15	-44
C=CCSc1nnc(CNC(=O)c2ccc(Cl)cc2)n1CC	0	5	-1	5	0
c1ccc2c(c1)ncn2CCCOc1ccc2c(c1)CCC2	-13	-3	-5	17	14
CSc1nc2cc(C)nn2c(-c2ccccc2)c1C#N	94*	6	.	-10	-7
COc1cc(-c2noc(-c3cccs3)n2)cc(OC)c1OC	-7	-7	-2	5	-3
SMILES	14-3-3 Bad inh	NCF1 inh	Mcl-1 Bim block	Mcl1-Noxa inh	Mcl1-Bid inh
CN(C)/C=N/C1=C(C#N)C(c2cccs2)c2ccc3ccccc3c2O1 (stereo not drawn)	37	-34	0	29	-36
O=[N+]([O-])c1ccc2[nH]c(O)c(N=NC(=S)Nc3cccnc3)c2c1	33	-1	.	100*	26
COc1ccc(/C=N/n2c(=O)[nH]c3c([nH]c4ccc(Br)cc43)c2=O)cc1CN1CCOCC1	40	-8	-3	54*	10
NC(=O)c1ccc(N2CCN(c3ccc(O)cc3)CC2)c([N+](=O)[O-])c1	-11	2	4	64*	-38
Cc1ccc(/C=N/N2CCN(c3ccccn3)CC2)o1	-5	-12	.	-3	-35
CCOc1ccc(NC(=O)Nc2nnc(CC(=O)NCc3ccccc3)s2)cc1	0	-8	-2	-2	-20
Cc1cc(C(=O)O)ccc1-n1c(C)cc(C=C2C(=O)c3ccccc3C2=O)c1C	3	-18	0	30	-40
COc1ccc(Nc2nc(Nc3ccc(OC)cc3)nc(SC3=NCCS3)n2)cc1	10	-10	4	21	-88
O=C(COC(=O)c1ccc(S(=O)(=O)N2CCCC2)cc1)Nc1ccc(N2CCOCC2)cc1	-9	-2	-2	33	-20
O=C(COc1ccc(/C=N/NC(=O)c2cc3ccccc3o2)cc1Br)Nc1ccccc1	86*[fluorescence artefact?]	38*	0	2	82*
